High-throughput results from PubChem.
NALP1 inh – NALP1 inflammasome inhibitors in reconstituted yeast, colorimetric, S. cerevisiae, triplicate retest. S. cerevisiae NALP1/ASC/caspase-1 growth, X-gal OD620, 72 h. inhibition, % at 10 µM. 0.61% of 280,000 active; in the data active = inhibition mostly above about 24%, no sharp cut-off; inactive = mostly below about 32%
TIM10 inh – growth inhibitors of isogenic TIM10 control yeast, primary screen, counter-screen for tim10-1 yeast inhibitor project, luminescence, uHTS. S. cerevisiae TIM10 strain growth, BacTiter-Glo luminescence, 24 h. inhibition, % at 10 µM. 1.4% of 330,000 active. AID 463195, 2010;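 active = inhibition of 40% or more at the single tested concentration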;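 note: wild-type TIM10 isogenic control strain grown at permissive 25 °C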
NLRP3 yeast inh – NALP3 inflammasome inhibitors in reconstituted yeast, primary screen, luminescence, uHTS; 0.39% of 330,000 active; Yeast reconstituted NLRP3/ASC/caspase-1, beta-gal luminescence, 24 h; inhibition, % at 10 µM;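 active = inhibition of 50% or more; inactive = inhibition below 50%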;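 note: plate controls were induced DMSO wells for no effect and uninduced yeast grown without galactose for full effect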
tim23-1 inh – growth inhibitors of tim23-1 mutant yeast, primary screen, luminescence, uHTS; S. cerevisiae tim23-1 growth, BacTiter-Glo luminescence, 24 h; 1.3% of 330,000 active; inhibition, % at 20 µM;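 active = growth inhibition of the mutant yeast at or above 50%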;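 note: temperature-sensitive mutant grown at 25 °C; plate controls were DMSO-treated mutant yeast for no effect and medium wells lacking yeast for full effect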
tim10-1 inh – growth inhibitors of tim10-1 mutant yeast, primary screen, luminescence, uHTS; inhibition, % at 20 µM; S. cerevisiae tim10-1 ts strain growth, BacTiter-Glo, 24 h; 2.2% of 330,000 active;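 active = inhibition of at least 40%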;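 note: mutant grown at 25 °C; 0% = DMSO wells with yeast and 100% = wells holding no yeast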
tim10-1 confirm – growth inhibitors of tim10-1 mutant yeast, confirmation, single concentration, luminescence, S. cerevisiae; shares compounds with tim10-1 inh; S. cerevisiae tim10-1 ts strain growth, BacTiter-Glo, 24 h; inhibition, % at 20 µM; 56% of 7,400 active; AID 463213, 2010;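 active = inhibition of yeast growth at or above a set limit in either of two repeat tests at 20 µM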;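 note: tim10-1 mutant grown at permissive 25 °C to find synthetic lethal compounds; 0% = DMSO yeast wells and 100% = medium wells without yeast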
* hit, by the source's call; . = no result given. This is a sample that favours compounds with a hit; in the whole collection about 4.1% have one here.

SMILES	NALP1 inh	TIM10 inh	NLRP3 yeast inh	tim23-1 inh	tim10-1 inh	tim10-1 confirm
CCOC(=O)C1CCN(C(=O)CCCn2nc(C)c3c(C)n(-c4ccc(C)cc4)nc3c2=O)CC1	13.3	-2.4	4.1	23.6	6.7	.
Clc1ccc(Cl)c2sc(N3CCCC3)nc12	-18.4	23.7	3.4	45.6	47.5*	36.6*
C/C(=N\NS(=O)(=O)c1ccc(C(C)(C)C)cc1)c1ccccc1	20.1	29.2	-12.3	48.9	42.4*	42.6*
O=C(C1CC1)N1CCc2cc(S(=O)(=O)NCC3COc4ccccc4O3)ccc21 (stereo not given)	4.4	31.6	-3.2	26.6	45.7*	26.1
Cc1nn(C(C)(C)C)c(C)c1/C=N/OC(=O)Nc1ccc(Cl)cc1	.	26.1	34.5	42.7	42.5*	30.2
Cc1cccc2cc3c(NC(=O)C(C)(C)C)nn(CC(C)C)c3nc12	-0.6	27.7	6.2	42.6	31.4	.
CCn1cnc2cc([N+](=O)[O-])ccc21	-6.8	-4.7	13.7	12.5	7.1	.
CC(C)OCCCNC(=O)c1ccc(NC(=O)C2=CSCCO2)cc1	1.8	13.7	-2.1	21.1	11.1	.
CCOC(=O)c1cnc(-n2nc(C)cc2C)nc1NNc1ncc(-c2ccccc2)cn1	-0.2	11.3	20.2	36.1	54.2*	16.2
COC(=O)c1c(N2C(=O)[C@H]3[C@@H](C2=O)[C@]2(C(=O)Nc4ccccc42)N2CCC[C@@H]32)sc(C)c1C	6.0	3.9	3.3	9.2	9.5	.
CC(C)OP(=O)(OC(C)C)C(Nc1ccccn1)c1ccc(F)cc1 (stereo not given)	21.0	1.0	-10.8	26.0	45.6*	16.1
Fc1ccc(Oc2nc(-c3ccccc3)nnc2C(F)(F)F)cc1	11.2	37.9	-15.6	46.7	50.2*	22.5
O=C(COC(=O)c1cccc(S(=O)(=O)N2CCc3ccccc3C2)c1)NCc1ccco1	-6.5	1.0	19.2	2.8	40.9*	12.2
COc1ccc(C(C[N+](=O)[O-])c2c(C)[nH]c3ccccc23)cc1OC (stereo not given)	44.1	18.5	27.8	30.6	35.2	.
COc1cccc(NC(=O)COc2ccc3c(c2)CCC3)c1	19.6	8.7	27.6	17.9	-35.0	.
Cc1ccc(Nc2nnc(C3C(=O)N(C)C4(C)CC3c3cc(Br)ccc3O4)s2)cc1 (stereo not given)	24.0	21.8	-13.2	18.0	45.1*	6.1
COc1ccc(C(=O)NCC(=O)OCC(=O)NC2CCCCCC2)cc1OC	.	2.2	8.9	-3.7	-10.1	.
CNc1nc(SC)n(C)c(=O)c1N=O	-10.3	-29.0	10.9	-9.3	4.2	.
CCCc1cc(CN(C)C(=O)CC2C(=O)NCCN2Cc2ccccc2C)[nH]n1 (stereo not given)	-1.4	8.7	6.8	12.7	9.5	.
Cn1c(-c2ccc3c(c2)OCO3)cc(=O)c2ccccc21	8.4	-0.5	-1.1	11.0	12.3	.
Cc1ccc(/C=c2/sc3nnc(-c4ccccc4Cl)n3c2=O)o1	7.3	32.9	12.2	42.4	45.1*	38.0*
CC(C)(O)C#Cc1ccc(C(=O)N2CCN(c3ccc(Cl)cc3)CC2)cc1	-1.2	27.0	7.6	34.8	49.3*	40.2*
CS(=O)(=O)N(CC(=O)Nc1cccc(F)c1)Cc1ccccc1	21.5	-12.4	4.1	7.1	49.4*	5.2
O=C(CN1C(=O)c2ccccc2C1=O)Nc1ccccc1N1CCOCC1	5.3	-2.6	-5.4	7.0	-4.5	.
CCC(CC)NC(=O)Nc1cccc(C)c1C	8.0	-2.3	7.9	-2.1	1.6	.
SMILES	NALP1 inh	TIM10 inh	NLRP3 yeast inh	tim23-1 inh	tim10-1 inh	tim10-1 confirm
COc1cccc(-c2nn(-c3ccccc3)cc2CN(C)C(C)c2ccncn2)c1 (stereo not given)	9.8	16.1	-16.5	33.0	43.8*	21.8
CCOc1ccc(C(=O)Nc2cnn(Cc3ccc(Cl)c(Cl)c3)c2)cc1	3.7	30.7	15.2	33.3	40.6*	35.2*
Cc1ccc(F)cc1NC(=O)CN1C(=O)NC2(CCCc3ccccc32)C1=O (stereo not given)	.	4.3	22.7	-2.4	13.4	.
COc1ccc2cc(C(=O)N/N=C/c3cc(OC)c(OC)c(OC)c3)[nH]c2c1	15.1	28.5	3.0	38.7	40.5*	26.2
CCc1ccc(/C=C2\Oc3c(ccc(O)c3CN3CCN(CCO)CC3)C2=O)cc1	15.1	4.8	16.3	16.3	6.8	.
O=C(CSc1ccc(-c2ccc(F)cc2)nn1)NC1CCCCC1	10.6	15.8	-19.6	3.3	7.7	.
Cc1nc(NC(=O)CSc2cc(C)c3ccccc3n2)c(Cl)cc1Cl	8.0	22.5	35.6	41.7	40.6*	23.7
Cc1cc(N=Nc2ccc(Cl)cc2)cc(CN2CCCC2)c1O	-9.8	24.6	11.4	24.8	44.5*	26.9
O=C(/C=C/Nc1ccccc1O)c1ccco1	11.3	-49.7	21.7	-30.1	-63.6	.
CCCc1[nH]nc2c1C(c1ccccc1OC)C(C#N)=C(N)O2 (stereo not given)	1.5	4.8	4.3	11.0	13.5	.
O=C(N/N=C\c1ccccn1)C1c2ccccc2Oc2ccccc21	10.6	5.0	2.0	24.5	43.2*	18.1
CCOC(=O)C1=C(C)N=C2SC(C(=O)OC)=CC(=O)N2C1c1cccc(OC)c1 (stereo not given)	12.4	11.2	14.5	20.0	13.5	.
Nc1c(C(=O)Nc2ccccc2)c2nc3ccccc3nc2n1CCCN1CCOCC1	.	23.5	23.7	-4.7	64.4*	44.2*
CCOC(=O)C1(CCCc2ccccc2)CCN(Cc2nccn2CC)CC1	11.9	26.1	26.9	17.9	41.4*	29.5
COc1cccc(N2[C@@H](CC(C)=O)c3ccc(/C=C/C(C)=O)cc3S2(=O)=O)c1	.	34.0	11.0	32.7	43.8*	34.2*
CCCC(=O)Nn1cnc2c(c1=O)C1(CCCC1)Cc1ccccc1-2	18.9	25.0	14.4	35.2	45.3*	36.4*
COc1cc2c(cc1OC)CN(c1ccc([N+](=O)[O-])cc1C#N)CC2	13.8	7.4	4.6	22.8	2.6	.
Brc1ccc(Oc2nnnn2-c2ccccc2)cc1	-30.8	9.9	-3.3	47.6	43.7*	35.2*
NS(=O)(=O)c1cc(C(=O)OCC(=O)Nc2ccc3c(c2)OCO3)ccc1Cl	.	-4.8	5.4	-0.5	-1.4	.
CC(=O)c1ccc(S(=O)(=O)N2CCN(C(=O)c3ccc(-n4nc(C)c(Cl)c4C)cc3)CC2)cc1	.	12.9	26.7	20.2	40.9*	19.1
CCCCN1CN(S(=O)(=O)c2ccc(OC)cc2)c2nc3ccccc3nc21	8.0	22.4	-0.2	42.2	45.8*	12.4
Cc1cc(=O)n2nc(N3CCCC3C(=O)Nc3ccc(C(C)C)cc3)sc2n1 (stereo not given)	-5.8	4.1	10.0	2.1	5.8	.
S=C(NCCc1ccc(Cl)cc1)NCc1ccco1	15.5	24.2	18.3	-1.2	34.4	.
